31 compounds from PubChem BioAssay AID2410 (Southern Research Specialized Biocontainment Screening …, 2010) can be followed below.

Screen size: about 2,500 compounds; about 2,100 (84%) were called active.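 How the source made its calls: active means toxic compounds, whose cell viability fell below 70% of untreated control cells; inactive means the rest.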 The set was probably picked from earlier hits. A selection follows. Results with a measured potency or affinity are listed apart.

This assay is described as follows: viability of uninfected HEp-2 cells – cell-based, HTS, cytotoxicity control for RSV inhibitor project, dose response (AID 2410).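 Further: cells exposed to compound for six days before readout; 100% = median signal of untreated cell control wells on each plate.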 The following applies: HEp-2 viability, luminescence, cytotoxicity counter-screen; series mostly up to 50 µM; viability: at the top concentration. A general note: A counterscreen serves to expose hits that act by an unwanted route or on another target.
A word on the viability: it is a read-out of living cells in per cent, often relative to untreated cells. Turning to `Nc1ccc(Cl)c[n+]1Cc1cccc2cccnc12`, the “viability” value was 90.8% (inactive). Consider `N#C/C(=C\c1ccncc1)c1nc2c(s1)CCCC2`, for which the “viability” value is 85.4% (inactive).

As for `COc1ccc2ccc(=O)oc2c1`, the “viability” value is 118% (inactive). Take `Cc1c(CC(=O)N2CCN(C(=O)C3COc4ccccc4O3)CC2)c(=O)oc2cc(O)cc(O)c12` (stereo unspecified): the “viability” value is 109% (inactive). Consider `Cc1cc(S(=O)(=O)N2CCCC2)ccc1OCC(=O)Nc1ccccc1`, for which the “viability” value is 111% (inactive). Take `CC(=O)c1ccc2c(ccc3ccccc32)c1`: the “viability” value was 111% (inactive). For the compound `COCCCNC(=O)c1ccc(Cn2c(=O)c3ccccc3n(Cc3ccc(C)cc3)c2=O)cc1`, the “viability” value is 84.2% (inactive). The same measure for `CC(=O)c1c(C)nc(-c2ccc(Cl)cc2)nc1N=CN(C)C`: 72.1% (inactive).

As for `O=C1c2ccccc2C(Nc2cccnc2)N1Cc1ccc2c(c1)OCO2` (stereo unspecified), the “viability” value was 93.3% (inactive). On to `Cc1ccc2[nH]c(=O)c(COC(=O)c3ccccn3)cc2c1`, for which the “viability” value was 87% (inactive).

In the case of `COc1ccc(NC(=O)C2(c3ccc(NC(=O)c4ccc(OC)cc4)cc3)CCCC2)cc1`, the “viability” value was 102% (inactive).

`Nc1nnnn1/N=C/c1ccc(O)cc1`: the “viability” value was 86.5% (inactive).

With `COCCn1c(-c2ccc(Cl)cc2Cl)nc2c(c(=O)c3ccccc3n2C)c1=O`, the “viability” value was 100% (inactive).

Take `CCCCCC(=O)Nc1nc(C)c(-c2csc(Nc3cc(Cl)ccc3OC)n2)s1`: the “viability” value is 92.3% (inactive). The figure for `O=C(NC(C(=O)N/N=C/c1cccnc1)c1n[nH]c(=O)c2ccccc12)c1ccccc1` (stereo unspecified) is 89.3% (inactive). Consider `O=C(NCCSCc1c(F)cccc1Cl)Nc1ccccc1`, for which the “viability” value was 82% (inactive). For `Cc1nc2cc(Cl)c(Cl)cc2n1-c1ccccn1`, the “viability” value is 79.3% (inactive).

As for `Cc1ccc([N+](=O)[O-])cc1S(=O)(=O)Nc1cccc(-c2ccc(N3CCOCC3)nn2)c1`, the “viability” value was 110% (inactive). The figure for `Cc1c(-c2nc(N)nc(Nc3ccc(F)cc3)n2)oc2ccccc12` is 74.9% (inactive).

With `COC(=O)c1ccc(Nc2nnc(-c3ccc(C)c(S(=O)(=O)NCC4CCCO4)c3)c3ccccc23)cc1` (stereo unspecified), the “viability” value was 84.7% (inactive).

For the compound `CCCc1cc(-n2cnc3ccccc32)n2c(nc3ccccc32)c1C#N`, the “viability” value is 75.4% (inactive). The same measure for `O=C(CSc1nc2ccccc2c2nc3ccccc3n12)NCc1ccco1`: 71.2% (inactive); for `Cc1ccc2cc3cc(C(=O)N4CCCCCC4)oc3nc2c1`: 86.8% (inactive); for `Cc1sc(=NC(=O)c2ccco2)n(C)c1-c1ccc(Cl)cc1`: 88.3% (inactive). For the compound `Cn1cc(C(N)=O)c2ccccc21`, the “viability” value was 102% (inactive). As to `Cc1ccc(C)c(NC(=O)CSc2nc3c(oc4ccccc43)c(=O)n2-c2ccccc2)c1`, the “viability” value was 76.1% (inactive). For the compound `O=C(Nc1ccon1)c1sc2cc(F)ccc2c1Cl`, the “viability” value was 94.7% (inactive).

For `Cc1ccc(/C=N\NC(=O)C2CN(S(=O)(=O)c3ccccc3)CCN2S(=O)(=O)c2ccccc2)cc1` (stereo unspecified), the “viability” value was 71% (inactive). As to `C/C(N)=C(/C#N)C(=O)CSc1cc(C)c2cc(C)cc(C)c2n1`, the “viability” value was 85.6% (inactive). For `C/C(N)=C(/C#N)C(=O)CSc1ncnc2ccccc12`, the “viability” value is 98% (inactive). As for `COc1ccc(CN2C(=O)c3cccnc3C2Nc2ccc(OC)c(Cl)c2)cc1` (stereo unspecified), the “viability” value is 74.6% (inactive).
